Outcome and AC50 data for 39 compounds are collected here from PubChem BioAssay (EPA / NIEHS).

Activity calls are given as the source filed them. The calls were made as follows: active = hit-call score of the fitted dose curve at least 0.9, where 1 is the maximum; inactive = score below 0.9.

The experiment in a line: ATG_ERE_CIS: Attagene CIS-FACTORIAL HepG2 Assay for Estrogen Response Element (ERE) (AID 2282940). The conditions noted are these: HepG2 ERE cis-reporter, Attagene RNA transcript; actives raise or lower the signal. The essentials: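 Cells used were human hepatoma HepG2, transfected with multiple reporter transcription units under cis-regulatory promoters. Reporter mRNA, read 24 h post-dosing via fluorescent RT-PCR products on capillary electrophoresis, was fitted bidirectionally relative to DMSO.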
Take `CCOS(=O)(=O)OCC`: the compound was called inactive.
A word on the AC50: it is the concentration giving half of the maximal activity seen. On to `ClC(Cl)(Cl)c1ccccc1`, for which the AC50 was 45.1 µM (active).
Turning to `CC(C)(C)N(NC(=O)c1ccc(Cl)cc1)C(=O)c1ccccc1`, the compound was called inactive.
The same measure, in the same setting: for `CCN(CC)c1ccccc1` the value was “inactive”.
For the compound `CCCCN(CCCC)SN(C)C(=O)Oc1cccc2c1OC(C)(C)C2`, the AC50 is 14.7 µM (active).
In the case of `CCOP(=S)(OCC)SCSCC`, the AC50 is 14.9 µM (active).
For the compound `CCCCCCCc1ccc(O)cc1`, the AC50 was 3.89 µM (active) [middle of 4 runs].
`O=C(O)C=CC(F)(C(F)(F)F)C(F)(F)F`: the outcome was inactive.
For `CC(Cc1ccc(OCC(=O)O)cc1)NCC(O)c1csc(C(F)(F)F)n1` (centres undefined), the compound was classed as inactive.
`CCC(C)(C)c1ccc(O)cc1`: the AC50 was 2.25 µM (active).
On to `O=S(=O)(F)C(F)(F)C(F)(F)C(F)(F)C(F)(F)C(F)(F)C(F)(F)C(F)(F)C(F)(F)F`, for which the result was inactive.
The same measure, in the same setting: for `N#Cc1c(-c2ccc(Cl)cc2)[nH]c(C(F)(F)F)c1Br` the value was “inactive”.
`O=P(Oc1ccccc1)(Oc1ccccc1)Oc1ccccc1`: the AC50 was 9.81 µM (active).
Consider `O=[N+]([O-])c1ccc(Cl)c(Cl)c1`, for which the call was inactive.
For `C/C(=N\NC(=O)Nc1cc(F)cc(F)c1)c1ncccc1C(=O)O`, the compound was classed as inactive.
Turning to `Nc1ccc(Cl)cc1`, the compound was called inactive.
Regarding `CC(O)C#N` (centres undefined), the call was inactive.
Take `C=C(C)C(=O)OCC1CO1` (centres undefined): the result was inactive.
Turning to `CCCCN(CC)C(=O)SCCC`, the compound was called inactive.
As to `CCCCN(CCCC)N=O`, the call was inactive.
Turning to `ClC(Cl)c1ccccc1`, the call was inactive.
`c1ccc2c(c1)sc1ccccc12`: the AC50 is 125 µM (active).
For the compound `Cc1ccc([N+](=O)[O-])cc1C`, the outcome was inactive.
Regarding `CCC1(c2ccccc2)C(=O)N=C(O)NC1=O` (centres undefined), the call was inactive.
Regarding `OCC(F)(F)OC(F)(F)C(F)(F)OC(F)(F)CO`, the AC50 was 20 µM (active).
As to `CCOP(=S)(Oc1ccc([N+](=O)[O-])cc1)c1ccccc1` (centres undefined), the AC50 was 3.35 µM (active).
Turning to `CCOP(=S)(OCC)SCn1nnc2ccccc2c1=O`, the AC50 was 7.39 µM (active).
Take `CC(C)(C)OOC(C)(C)C`: the call was inactive.
`Nc1ccc(Sc2ccc(N)cc2)cc1`: the AC50 is 14.4 µM (active).
For `CN(C)C(=O)Cl`, the outcome was inactive.
As for `CCCCc1ccc(O)cc1`, the AC50 was 7.43 µM (active).
On to `c1ccc(OP(Oc2ccccc2)Oc2ccccc2)cc1`, for which the AC50 was 72.9 µM (active).
Consider `CC(Cl)(Cl)C(=O)O`, for which the compound was called inactive.
For `OCC(F)(F)OC(F)(F)C(F)(F)OC(F)(F)C(F)(F)OC(F)(F)CO`, the AC50 was 0.506 µM (active).
`O=C(O)C1C(C(=O)O)C2(Cl)C(Cl)=C(Cl)C1(Cl)C2(Cl)Cl` (centres undefined): the compound was called inactive.
In the case of `O=P1(N(CCCl)CCCl)NCCCO1` (centres undefined), the AC50 was 3.3 µM (active).
Take `O=C(O)C(F)(OC(F)(F)C(F)(F)C(F)(F)F)C(F)(F)F` (centres undefined): the compound was classed as inactive.
In the case of `CCCCc1ccccc1`, the compound was called inactive.
As to `N#Cc1cc([N+](=O)[O-])ccc1N`, the call was inactive.
